# Shown is part of a subset that was picked to be rich in the strongest signals.
# B1: FBG2 (Homo sapiens), Q9NRD1 (protein)
# chain: MDAPHSKAALDSINELPENILLELFTHVPARQLLLNCRLVCSLWRDLIDLMTLWKRKCLREGFITKDWDQPVADWKIFYFLRSLHRNLLRNPCAEEDMFAWQIDFNGGDRWKVESLPGAHGTDFPDPKVKKYFVTSYEMCLKSQLVDLVAEGYWEELLDTFRPDIVVKDWFAARADCGCTYQLKVQLASADYFVLASFEPPPVTIQQWNNATWTEVSYTFSDYPRGVRYILFQHGGRDTQYWAGWYGPRVTNSSIVVSPKMTRNQASSEAQPGQKHGQEEAAQSPYRAVVQIFPPPVTIQQWNNATWTEVSYTFSDYPRGVRYILFQHGGRDTQYWAGWYGPRVTNSSIVVSPKMTRNQASSEAQPGQKHGQEEAAQSPYRAVVQI
# How the values were obtained:
# Test in all cases: glycan array binding signal (z-score within array); higher = stronger binding
# Details in all cases: glycan notation: IUPAC condensed, linker removed
# [1] = target: Fuc(a1-3)[Gal(b1-4)]GlcNAc
# In short: (§1)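 Glycan array binding is given as a within-array Z-score, which can be read as non-binding when negative. The arrays, 3228 of them, came from the Consortium for Functional Glycomics database and were retained only where the protein sequence was available. Z-scores were averaged across arrays of the same protein sequence at different concentrations or buffers and across linkers.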
# [2] = target: Fuc(a1-3)[Gal3S(b1-4)]GlcNAc
# In short: as §1
# Gal(a1-2)Gal = target: Gal(a1-2)Gal
# In short: as §1
# Gal(b1-2)Gal = target: Gal(b1-2)Gal
# In short: as §1
# [3] = target: Gal3S(b1-3)[Fuc(a1-4)]GlcNAc
# In short: as §1
# Glc(b1-4)Glc = target: Glc(b1-4)Glc
# In short: as §1
# [4] = target: GlcNAc(a1-6)Gal(b1-4)GlcNAc
# In short: as §1
# GlcNAc(b1-3)GalNAc = target: GlcNAc(b1-3)GalNAc
# In short: as §1
# [5] = target: GlcNAc(b1-4)[GlcNAc(b1-6)]GalNAc
# In short: as §1
# [6] = target: Man(a1-2)Man(a1-2)Man(a1-3)[Man(a1-2)Man(a1-3)[Man(a1-2)Man(a1-6)]Man(a1-6)]Man(b1-4)GlcNAc(b1-4)GlcNAc
# In short: as §1
# [7] = target: Man(a1-2)Man(a1-2)Man(a1-3)[Man(a1-2)Man(a1-6)[Man(a1-3)]Man(a1-6)]Man(b1-4)GlcNAc(b1-4)GlcNAc
# In short: as §1
# [8] = target: Man(a1-2)Man(a1-3)[Man(a1-6)]Man(a1-6)[Man(a1-2)Man(a1-3)]Man(b1-4)GlcNAc(b1-4)GlcNAc
# In short: as §1
# [9] = target: Man(a1-3)[Man(a1-6)]Man(a1-6)[Man(a1-3)]Man(b1-4)GlcNAc(b1-4)GlcNAc
# In short: as §1
# [10] = target: Man(a1-3)[Man(a1-6)]Man(b1-4)GlcNAc(b1-4)GlcNAc
# In short: as §1
# [11] = target: Neu5Ac(a2-3)Gal(b1-3)[Fuc(a1-4)]GlcNAc
# In short: as §1
# [12] = target: Neu5Ac(a2-3)[GalNAc(b1-4)]Gal(b1-4)Glc
# In short: as §1
# [13] = target: Neu5Ac(a2-6)GalNAc(b1-4)GlcNAc
# In short: as §1
# [14] = target: Neu5Ac(a2-8)Neu5Ac(a2-3)[GalNAc(b1-4)]Gal(b1-4)Glc
# In short: as §1
binder,measurement,setting,value
B1,glycan array binding signal (z-score),[1],-0.537
same,glycan array binding signal (z-score),[2],-0.236
same,glycan array binding signal (z-score),Gal(a1-2)Gal,-0.526
same,glycan array binding signal (z-score),Gal(b1-2)Gal,-0.363
same,glycan array binding signal (z-score),[3],1.01
same,glycan array binding signal (z-score),Glc(b1-4)Glc,-0.116
same,glycan array binding signal (z-score),[4],-0.895
same,glycan array binding signal (z-score),GlcNAc(b1-3)GalNAc,-0.923
same,glycan array binding signal (z-score),[5],-0.787
same,glycan array binding signal (z-score),[6],3.27
same,glycan array binding signal (z-score),[7],3.69
same,glycan array binding signal (z-score),[8],3.61
same,glycan array binding signal (z-score),[9],4.08
same,glycan array binding signal (z-score),[10],3.91
same,glycan array binding signal (z-score),[11],-0.752
same,glycan array binding signal (z-score),[12],-0.116
same,glycan array binding signal (z-score),[13],-0.582
same,glycan array binding signal (z-score),[14],-0.018

# Reference: the supplement of paper PMC8728848
